Test results as given in PubChem BioAssay (NCATS).
Results filed as inconclusive are left out. Calls of active or inactive are those of the source. Calls follow the shape of the dose curve; as a rule, active = well fitted curve in the direction sought with a large enough effect; inconclusive = small, poorly fitted or top-dose-only effect, or another doubt; inactive = no such curve, though single readings can be large; an effect the other way counts as inactive or inconclusive.

What was measured:
[1] = tested on: NIH3T3; experiment: qHTS assay to identify novel small-molecules to repurpose for Merkel cell carcinoma treatment (AID 1296009); conditions: MCC and control cell lines, CellTiter-Glo viability, 72 h; at 44.8 µM (top of the series) unless noted; also: nearly all actives have a fitted effect of over 60% in size
Method in brief: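 Cells were treated for 72 hr at 37 degree celsius with compounds in 8- or 11-point dose response. Viability was read by CellTiter-Glo luminescence, normalized to no-cell (cytotoxicity) and DMSO controls.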

[2] = tested on: C33A; experiment: Primary qHTS to identify gynecologic anti-cancer compounds using libraries of approved drugs and bioactive compounds (AID 1345084); conditions: Gynecologic cancer cell panel viability, ATPlite luminescence, 48 h; series mostly up to 57.5 µM; also: % is scaled to controls: 0 for no effect and ±100 for the full control effect; nearly all actives have a fitted effect of over 55% in size
Method in brief: (§1)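 Cytotoxicity screen measuring ATP content by luciferase luminescence. Each compound is applied at five concentrations for 48 h at 37 C with 5% CO2.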

[3] = tested on: CAOV3; experiment: as above; conditions: Gynecologic cancer cell panel viability, ATPlite luminescence, 48 h; series mostly up to 57.5 µM
Method in brief: as §1

[4] = tested on: CASKI; experiment: as above; conditions: Gynecologic cancer cell panel viability, ATPlite luminescence, 48 h; series mostly up to 57.5 µM
Method in brief: as §1

[5] = tested on: Es-2; experiment: as above; conditions: Gynecologic cancer cell panel viability, ATPlite luminescence, 48 h; series mostly up to 57.5 µM
Method in brief: as §1

[6] = tested on: HeLa; experiment: as above; conditions: Gynecologic cancer cell panel viability, ATPlite luminescence, 48 h; series mostly up to 57.5 µM
Method in brief: as §1

[7] = tested on: Hek293T; experiment: as above; conditions: Gynecologic cancer cell panel viability, ATPlite luminescence, 48 h, control line for the selectivity index; series mostly up to 57.5 µM
Method in brief: as §1

[8] = tested on: JEG-3; experiment: as above; conditions: Gynecologic cancer cell panel viability, ATPlite luminescence, 48 h; series mostly up to 57.5 µM
Method in brief: as §1

[9] = tested on: OV90; experiment: as above; conditions: Gynecologic cancer cell panel viability, ATPlite luminescence, 48 h; series mostly up to 57.5 µM
Method in brief: as §1

[10] = tested on: PA-1; experiment: as above; conditions: Gynecologic cancer cell panel viability, ATPlite luminescence, 48 h; series mostly up to 57.5 µM
Method in brief: as §1

[11] = tested on: SKOV3; experiment: as above; conditions: Gynecologic cancer cell panel viability, ATPlite luminescence, 48 h; series mostly up to 57.5 µM
Method in brief: as §1

[12] = tested on: Tov-21-G; experiment: as above; conditions: Gynecologic cancer cell panel viability, ATPlite luminescence, 48 h; series mostly up to 57.5 µM
Method in brief: as §1

[13] = tested on: Tov112D; experiment: as above; conditions: Gynecologic cancer cell panel viability, ATPlite luminescence, 48 h; series mostly up to 57.5 µM
Method in brief: as §1

O=C(CCc1ccccc1)c1c(O)c([C@@H]2O[C@H](CO)[C@@H](O)[C@H](O)[C@H]2O)c(O)c([C@@H]2O[C@H](CO)[C@@H](O)[C@H](O)[C@H]2O)c1O
inactive: outcome [1] inactive [at 17.4 µM] | Potency [2] | Potency [3] | outcome [4] | Potency [5] | Potency [6] | Potency [7] | Potency [8] | Potency [9] | Potency [10] | Potency [11] | Potency [12] | Potency [13]

CC(O)C(O)/C=C/C=C/C(=O)O[C@@H]1C=C(C(=O)O)[C@](O)(CO)[C@@]2(C)CCCC(C)(C)[C@H]12 (stereo partly specified)
inactive: outcome [1] inactive [at 17.4 µM] | Potency [2] | Potency [3] | outcome [4] | Potency [5] | Potency [6] | Potency [7] | Potency [8] | Potency [9] | Potency [10] | Potency [11] | Potency [12] | Potency [13]

CCC/C=C/C=C/C1CC(O)C(O)C(=O)C1CO (stereo unspecified)
inactive: outcome [1] | Potency [2] | Potency [3] | outcome [4] | Potency [5] | Potency [6] | Potency [7] | Potency [8] | Potency [9] | Potency [10] | Potency [11] | Potency [12] | Potency [13]

C[C@@]12CC3(S(=O)(=O)O)OC(O1)[C@]1(COC(=O)c4ccccc4)[C@H]3C[C@]21O[C@@H]1O[C@H](CO)[C@@H](O)[C@H](O)[C@H]1O
inactive: outcome [1] inactive [at 17.4 µM] | Potency [2] | Potency [3] | outcome [4] | Potency [5] | Potency [6] | Potency [7] | Potency [8] | Potency [9] | Potency [10] | Potency [11] | Potency [12] | Potency [13]

CC1(C)CC2C(O)C3=C(CC(C)(O)C2C1)C(=O)OC3 (stereo unspecified)
inactive: outcome [1] | Potency [2] | Potency [3] | outcome [4] | Potency [5] | Potency [6] | Potency [7] | Potency [8] | Potency [9] | Potency [10] | Potency [11] | Potency [12] | Potency [13]

C=C1C2CCC3CC2(CC(O)C2(O)C1CC(OC1OC(CO)C(O)C(O)C1O)C2(C)C)CC3(C)O (stereo unspecified)
inactive: outcome [1] inactive [at 17.4 µM] | Potency [2] | Potency [3] | outcome [4] | Potency [5] | Potency [6] | Potency [7] | Potency [8] | Potency [9] | Potency [10] | Potency [11] | Potency [12] | Potency [13]

COC(=O)C1(O)C(OC(C)=O)CCC2C3(CC(c4ccoc4)OC3=O)C(C)=CCC21C(=O)OC (stereo unspecified)
inactive: outcome [1] inactive [at 17.4 µM] | Potency [2] | Potency [3] | outcome [4] | Potency [5] | Potency [6] | Potency [7] | Potency [8] | Potency [9] | Potency [10] | Potency [11] | Potency [12] | Potency [13]

Cc1occc(=O)c1O[C@@H]1O[C@H](COC(=O)CC(C)(O)CC(=O)O)[C@@H](O)[C@H](O)[C@H]1O (stereo partly specified)
inactive: outcome [1] inactive [at 17.4 µM] | Potency [2] | Potency [3] | outcome [4] | Potency [5] | Potency [6] | Potency [7] | Potency [8] | Potency [9] | Potency [10] | Potency [11] | Potency [12] | Potency [13]

C[C@@]1(C(=O)O)CCC[C@@]2(C)C3=CC[C@H]4C[C@@]3(CC[C@H]12)CC4(O)CO (stereo partly specified)
inactive: outcome [1] | Potency [2] | Potency [3] | outcome [4] | Potency [5] | Potency [6] | Potency [7] | Potency [8] | Potency [9] | Potency [10] | Potency [11] | Potency [12] | Potency [13]

C=C1CC[C@@]2(OC1)O[C@H]1CC3C4CC=C5C[C@@H](O[C@@H]6O[C@@H](C)[C@H](O)[C@@H](O)[C@H]6O)C[C@@H](O[C@@H]6O[C@H](C)[C@H](O)[C@H](O)[C@H]6O[C@@H]6O[C@@H](C)[C@H](O)[C@@H](O)[C@H]6O)[C@]5(C)C4CC[C@]3(C)[C@H]1[C@@H]2C (stereo partly specified)
inactive: outcome [1] inactive [at 9.27 µM] | activity change, negative = cytotoxicity [2] 1.56% [at 11.6 µM] | activity change, negative = cytotoxicity [3] 10.5% [at 11.6 µM] | activity change, negative = cytotoxicity [4] -15.2% [at 11.6 µM] | activity change, negative = cytotoxicity [5] 20.8% [at 11.6 µM] | activity change, negative = cytotoxicity [6] 18.7% [at 11.6 µM] | activity change, negative = cytotoxicity [7] 5.62% [at 11.6 µM] | activity change, negative = cytotoxicity [8] -4.67% [at 11.6 µM] | activity change, negative = cytotoxicity [9] -12.6% [at 11.6 µM] | activity change, negative = cytotoxicity [10] -0.609% [at 11.6 µM] | activity change, negative = cytotoxicity [11] -7.76% [at 11.6 µM] | activity change, negative = cytotoxicity [12] -15.7% [at 11.6 µM] | activity change, negative = cytotoxicity [13] 1.88% [at 11.6 µM]

CC1(C)C=Cc2c(ccc3c2[N+]([O-])=C2C3(O)CC34NC(=O)C5(CCCN5C3=O)CC4C2(C)C)O1 (stereo unspecified)
inactive: outcome [1] inactive [at 17.4 µM] | Potency [2] | Potency [3] | outcome [4] | Potency [5] | Potency [6] | Potency [7] | Potency [8] | Potency [9] | Potency [10] | Potency [11] | Potency [12] | Potency [13]

CCC(C)C(=O)OC[C@H]1O[C@H](O[C@H]2O[C@H](CO)[C@@H](O)[C@H](O)[C@H]2O)[C@H](O)[C@@H](O)[C@@H]1O (stereo partly specified)
inactive: outcome [1] inactive [at 17.4 µM] | Potency [2] | Potency [3] | outcome [4] | Potency [5] | Potency [6] | Potency [7] | Potency [8] | Potency [9] | Potency [10] | Potency [11] | Potency [12] | Potency [13]
